In the library only some 21% were active in any assay of this set; here they are far more common.
Shiga inhibitor: blocks Shiga toxin action in Vero cells. Vero cells, Shiga toxin protein synthesis inhibition reporter. inhibition, % at 38.7 µM. 290,000 tested, 9.2% active. AID 2315; in the data active means inhibition mostly above about 28%, no sharp cut-off; inactive means mostly below about 43%; further: 0% is about no effect
Pf growth 48h: P. falciparum growth inhibition at 48 hours (one generation). 310,000 tested, 5.9% active. P. falciparum luciferase growth in erythrocytes, 48 h. Potency, µM (doses to about 28.7 µM), inactives show at the highest dose activity change, negative = inhibition, hits mostly inhibitors. AID 504832; further: potency means the concentration at half of the fitted maximal effect; on the % scale 0 is the no-effect control and ±100 the full control effect
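Luciferase-expressing parasites in RBCs, 2% Hct / 0.1% parasitemia final; RPMI 1640 + 0.5% Albumax; 37 C, 5% CO2, one generation; luminescence read-out, lower signal = inhibition.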
Pf growth 96h: P. falciparum growth inhibition at 96 hours. P. falciparum luciferase reporter growth, 96 h. Potency, µM (highest dose often 28.7 µM), inactives show at the highest dose activity change, negative = inhibition, most hits filed as inhibitors. 320,000 tested, 6.9% active. AID 504834; further: potency means the concentration at half of the fitted maximal effect; on the % scale 0 is the no-effect control and ±100 the full control effect
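Cell-based qHTS: luciferase-tagged P. falciparum in erythrocytes (2% hematocrit, 0.05% parasitemia final) incubated with compounds for 96 hours, 37 C, 5% CO2; luciferase detection reagent then added and luminescence measured.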
CHX counter: affects cycloheximide protein synthesis inhibition readout, counter-screen. cell reporter, cycloheximide protein synthesis inhibition counterscreen. max response, %. 300,000 tested, 12% active. AID 2314; in the data active means max response mostly above about 13%, no sharp cut-off; inactive means mostly below about 14%; further: read at 38.3 µM for the half of the compounds with a filed dose; 0% is about no effect
HCV inh: inhibitors of hepatitis C virus infection; AID 651820; 340,000 tested, 3.4% active; Potency, µM (titrated, usually from 41.8 µM), without a hit: at the top dose activity change, negative = inhibition, actives largely listed as inhibitors; Huh7.5.1 HCVcc-Cre infection, luciferase reporter, 44 h; further: potency means the concentration at half of the fitted maximal effect; on the % scale 0 is the no-effect control and ±100 the full control effect
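Seed cells (1,000/well) for 4 h; treat with compound and infect with HCVcc-Cre, moi about 0.5. Incubate 44 h, then detect luciferase activity.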
AMA1-RON2 inh: disrupts binding of P. falciparum AMA1 to RON2; AlphaScreen AMA1-biotinylated RON2 peptide binding; Potency, µM (series often up to 58.2 µM), for the others: at the top dose activity change, negative = inhibition, usual class: inhibitors; 360,000 tested, 0.2% active; AID 720542;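 further: potency means the concentration at half of the fitted maximal effect; 0% = vehicle wells and -100% = peptide control; nearly all actives have a fitted effect of over 45% in size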
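AMA1 (3D7) with his tag at 25 nM final met compounds first, then biotinylated RON2 peptide at 25 nM; detection used donor plus acceptor beads, 10 µg/mL apiece, read by AlphaScreen after 30 min at room temperature.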
* hit, by the source's call; i = inactive; ? = inconclusive; nt = no result given; + = active, no number; [ ] = dose if it differs, or a comment. Unless noted, the call rests on the fitted dose curve; in most records, active means well fitted curve in the direction sought with a large enough effect; inconclusive means small, poorly fitted or top-dose-only effect, or another doubt; inactive means no such curve, though single readings can be large; an effect the other way counts as inactive or inconclusive.

SMILES	Shiga inhibitor	Pf growth 48h	Pf growth 96h	CHX counter	HCV inh	AMA1-RON2 inh
CSc1nc2c(cnn2-c2ccccc2)c(=O)n1N	91.2*	230.0%	-27.2%[5.75 µM]	28.0*	2.5%	13.2%
O=P(c1ccccc1)(c1ccccc1)c1nc(-c2ccc(Cl)cc2)oc1N1CCOCC1	-2.0	10.4µM*	0.7%	4.2	10µM*	-11.9%
O=C1OCC(CO)(CO)N=C1NNc1ccccc1[N+](=O)[O-]	57.8*	?	?	42.8*	12.3%	-8.2%
COc1ccc(CN2C(=NC(=O)C3CC3)SC3CS(=O)(=O)CC32)cc1OC (stereo not drawn)	-4.9	-25.7%	5.8%	-4.3	-1.4%	16.6%
CNC(=S)Nc1ccc([N+](=O)[O-])cc1C	-12.4	-4.1%	-27.0%	-3.7	?	-3.1%
CCCOc1ccc(CNC(=O)C2CCN(C(=O)N3CCOc4ccccc43)CC2)cc1	-3.5	?	?	-2.0	?	6.0%
CCOc1c(Cl)cc(C(=O)Nc2ccccc2-c2ccccc2)cc1Cl	-1.4	-11.5%	-17.4%	-3.6	2.8%	-2.5%
NC(=O)c1ccc(C2SCC(=O)N2Cc2ccccc2)cc1 (stereo not drawn)	11.9	2.3%	?	-2.9	17.0%	-0.6%
O=C(O)COc1ccccc1/C=N/NC(=O)CN1CCN(S(=O)(=O)c2ccc(Br)cc2)CC1	-4.4	-6.7%	1.1%	1.4	16.8%	7.4%
CCn1c(=O)n(CC)c2cc(N3CCCC3)c(NC(=O)c3cccc(Cl)c3)cc21	16.8	?	11.7µM*	-5.2	6.31µM*	-4.1%
Cc1ccc(C(=O)NCCN2CCOCC2)cc1	20.0	26.6%	33.1%	13.1*	3.9%	4.3%
O=C(/C=C/c1ccco1)NC(=S)Nc1cc(-c2nc3ccccc3s2)ccc1Cl	94.1*	39.8%	-12.8%	57.6*	-0.5%	5.8%
CCN(Cc1ccccc1)C1CCN(Cc2ccc(SC)cc2)CC1	3.7	?	-25.6%	-4.6	7.08µM*	?
CCOC(=O)C1(CC2CC2)CCN(C(=O)c2cc(C)nc3ccc(CC)cc23)CC1	9.0	?	2.08µM*	-2.2	-15.6%	56.7%
Cc1cc(=O)oc2cc(OCc3nnc(-c4ccccc4Br)o3)ccc12	-13.6	nt	nt	-2.8	-5.0%	-7.9%
COc1ccc(OC)c(C2C3=C(CCCC3=O)Nc3nnnn32)c1 (stereo not drawn)	-3.9	16.0%	-6.3%	-4.2	1.6%	-1.9%[11.6 µM]
CCCC1C(=O)Nc2ccccc2N1C(=O)c1cccc(C)c1 (stereo not drawn)	-7.2	-14.3%	-31.5%	-2.3	-11.5%	11.6%
CC(C)CCNC(=O)CN(C(=O)CCC(=O)Nc1nccs1)C1CCCCC1	-9.4	-5.0%	184.1%	-2.2	3.3%	13.5%
O=C(Nc1ccc2ccccc2c1)c1ccc(Br)o1	86.5*	110.6%	-28.9%	43.1*	-29.5%	-3.1%
COC(=O)[C@]12CCCCC=C1N(Cc1cccc3ccccc13)C(=O)[C@H](CC(=O)NCCCN1CCCC1=O)C2	nt	nt	nt	nt	nt	-5.1%
O=C(COC(=O)C1CC(=O)N(c2ccc3c(c2)OCCO3)C1)NC1CCCc2ccccc21 (stereo not drawn)	44.8*	65.4%	91.1%	19.6*	-1.1%	1.0%
CC(=O)c1ccc(NC(=O)C(C)OC(=O)c2cccc(-n3cnnn3)c2)cc1 (stereo not drawn)	nt	-0.5%	23.9%	nt	-17.1%	0.4%
Cc1ccn2c(-c3n[nH]c(=S)n3Cc3ccccc3)c(C)nc2c1	13.2	-7.0%	?	-4.1	27.4%	47.5%
CCN(CC)c1ccc(/C=N/NC(=O)CNC(=O)c2ccccn2)cc1	83.5	6.0%	-31.2%	12.3	6.0%	67.2%
CCCN1C(=O)c2ccccc2NC1c1ccc(OC)cc1OC (stereo not drawn)	-4.7	?	nt	-3.5	-25.5%	-13.8%
SMILES	Shiga inhibitor	Pf growth 48h	Pf growth 96h	CHX counter	HCV inh	AMA1-RON2 inh
CCc1nc2c(OCc3ccccc3)cccn2c1N(Cc1ccccc1)C(C)=O	nt	nt	nt	nt	nt	-18.0%
CC(Nc1ccc(Cl)cc1)C(=O)NN (stereo not drawn)	20.0	21.3%	15.7%	0.8	?	26.0%
FC(F)(F)c1ccc(-c2noc(CN3CCCN(C4CCCCC4)CC3)n2)cc1	-15.5	?	9.28µM*	-1.3	?	6.7%
COc1ccc(-c2cn(Cc3ccc(C(N)=O)cc3)c(-c3ccc(Cl)nc3)n2)cc1	nt	?	33.0%	nt	11.1%	-11.4%
Cc1ccc(C(=O)Nc2nccs2)cc1	115.9*	i	439.0%	36.6*	8.6%	1.5%
CCOC(=O)/C(C#N)=C/Nc1ccccc1NS(=O)(=O)c1cccc(C(C)=O)c1	-5.3	?	?	-0.7	7.7%	74.5%
CN(C)c1ccc(-c2nc3ccccn3c2/N=C/c2ccc(Br)cc2)cc1	80.2	?	-53.9%	46.3*	24.9%	?
CCCC(=O)N1CCN(c2ccc(NC(=O)c3ccc([N+](=O)[O-])o3)cc2)CC1	-32.9	16.5µM*	114.2%	-18.2	?	-26.3%
Cc1ccc(N(CC(=O)N2CCOCC2)S(C)(=O)=O)cc1Cl	-10.0	4.5%	?	1.7	18.5%	12.3%
Cc1ccc(C(=O)Nc2ccc(N3CCOCC3)c3nonc23)cc1[N+](=O)[O-]	30.2	-10.8%	?	11.9	-24.0%	4.6%
O=C(CC1N=C2c3ccccc3N=C(SCc3ccc(Cl)cc3)N2C1=O)NCc1ccco1 (stereo not drawn)	24.4	3.29µM*	nt	20.5*	?	-12.2%
C=CCNC(=O)COCc1cc(-c2ccc3c(c2)OCO3)on1	39.4*	33.1%	22.2%	27.3*	-6.4%	1.0%
COc1cccc(Nc2nc(C(N)c3ccccc3)cs2)n1 (stereo not drawn)	nt	nt	nt	nt	nt	32.9%
O=C1c2ccc([N+](=O)[O-])cc2NC(c2ccco2)N1/N=C/c1ccco1 (stereo not drawn)	31.1*	33.1%	?	14.7*	-17.7%	-0.5%
CC(OC(=O)Cc1c[nH]c2ccccc12)C(=O)Nc1ccc(S(N)(=O)=O)cc1 (stereo not drawn)	nt	2.5%	21.8%	nt	18.5%	-4.0%
Cc1ccc(C)c(N2CCN(C(=O)c3cc4ccccc4oc3=O)CC2)c1	-5.3	nt	9.28µM*	-1.6	-20.0%	-3.0%
COc1ccccc1C(=O)N1CCN(S(=O)(=O)c2ccccc2)CC1	22.3	2.8%	4.8%	-2.4	2.7%	4.9%
O=[N+]([O-])c1ccc2c(c1)C(N1CCOCC1)/C(=C/COc1ccc(Cl)cc1Cl)O2 (stereo not drawn)	12.7	11.7µM*	?	1.0	?	-19.2%
COc1cccc2cc(C(=O)c3ccc([N+](=O)[O-])cc3)oc12	22.3	25.2%	14.7µM*	22.6*	-27.6%	-15.2%
CC(C)CCNC(=O)C(c1ccco1)N(Cc1ccccc1)C(=O)c1snc(C(N)=O)c1N (stereo not drawn)	44.3	?	nt	2.2	nt	8.7%
COc1ccc(C(=O)NCC(=O)N/N=C/c2cccc(OC(=O)c3ccco3)c2)cc1OC	43.4	-3.8%	-14.5%	32.7*	7.9%	2.1%

Bioassay records deposited in PubChem by National Center for Advancing Translational Sciences (NCATS).
